The source of these data is ChEMBL document CHEMBL1961873, “Compounds: GSK PKIS; Assays: Nanosyn kinase panel” (2012).

One may read the inhibition as the drop in the measured response relative to a control, in per cent.

Molecules are shown by their SMILES.

Assay [1] addresses RAC-alpha serine/threonine-protein kinase (Homo sapiens) (UniProt P31749). Particulars: at 0.1 µM.
For assay [2] the target is unchanged. The following applies: at 1 µM.
The target in assay [3] is RAC-gamma serine/threonine-protein kinase (Homo sapiens) (UniProt Q9Y243). The following applies: at 0.1 µM.
Assay [4] shares this target. Particulars: at 1 µM.
Assay [5] addresses G protein-coupled receptor kinase 6 (Homo sapiens) (UniProt P43250). The following applies: at 0.1 µM.
Assay [6] has the same target. The following applies: at 1 µM.
Assay [7] has as its target T1, Rhodopsin kinase GRK7 (Homo sapiens) (UniProt Q8WTQ7).
T1 sequence (whole entry): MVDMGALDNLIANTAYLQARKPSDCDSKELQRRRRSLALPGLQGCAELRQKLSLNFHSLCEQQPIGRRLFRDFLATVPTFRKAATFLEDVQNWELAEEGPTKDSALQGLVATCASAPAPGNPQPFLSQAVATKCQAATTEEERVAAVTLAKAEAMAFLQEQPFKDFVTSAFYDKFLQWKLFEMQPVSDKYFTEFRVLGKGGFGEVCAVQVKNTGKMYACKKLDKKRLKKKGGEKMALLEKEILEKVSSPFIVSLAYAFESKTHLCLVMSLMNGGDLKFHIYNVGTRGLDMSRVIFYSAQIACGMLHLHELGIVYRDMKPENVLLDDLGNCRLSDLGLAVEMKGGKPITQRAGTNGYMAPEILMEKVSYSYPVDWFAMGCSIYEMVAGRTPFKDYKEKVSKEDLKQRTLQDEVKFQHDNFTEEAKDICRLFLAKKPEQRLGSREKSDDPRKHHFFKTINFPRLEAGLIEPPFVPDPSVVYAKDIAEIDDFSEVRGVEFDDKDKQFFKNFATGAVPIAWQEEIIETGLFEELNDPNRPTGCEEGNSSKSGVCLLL
Particulars: at 0.1 µM.

Assay [8] concerns the target T1, Rhodopsin kinase GRK7 (Homo sapiens). Particulars: at 1 µM.
In assay [9] the target is Serine/threonine-protein kinase MRCK alpha (Homo sapiens) (UniProt Q5VT25). The following applies: at 0.1 µM.
Sequence of Serine/threonine-protein kinase MRCK alpha (Homo sapiens) (Q5VT25 whole entry): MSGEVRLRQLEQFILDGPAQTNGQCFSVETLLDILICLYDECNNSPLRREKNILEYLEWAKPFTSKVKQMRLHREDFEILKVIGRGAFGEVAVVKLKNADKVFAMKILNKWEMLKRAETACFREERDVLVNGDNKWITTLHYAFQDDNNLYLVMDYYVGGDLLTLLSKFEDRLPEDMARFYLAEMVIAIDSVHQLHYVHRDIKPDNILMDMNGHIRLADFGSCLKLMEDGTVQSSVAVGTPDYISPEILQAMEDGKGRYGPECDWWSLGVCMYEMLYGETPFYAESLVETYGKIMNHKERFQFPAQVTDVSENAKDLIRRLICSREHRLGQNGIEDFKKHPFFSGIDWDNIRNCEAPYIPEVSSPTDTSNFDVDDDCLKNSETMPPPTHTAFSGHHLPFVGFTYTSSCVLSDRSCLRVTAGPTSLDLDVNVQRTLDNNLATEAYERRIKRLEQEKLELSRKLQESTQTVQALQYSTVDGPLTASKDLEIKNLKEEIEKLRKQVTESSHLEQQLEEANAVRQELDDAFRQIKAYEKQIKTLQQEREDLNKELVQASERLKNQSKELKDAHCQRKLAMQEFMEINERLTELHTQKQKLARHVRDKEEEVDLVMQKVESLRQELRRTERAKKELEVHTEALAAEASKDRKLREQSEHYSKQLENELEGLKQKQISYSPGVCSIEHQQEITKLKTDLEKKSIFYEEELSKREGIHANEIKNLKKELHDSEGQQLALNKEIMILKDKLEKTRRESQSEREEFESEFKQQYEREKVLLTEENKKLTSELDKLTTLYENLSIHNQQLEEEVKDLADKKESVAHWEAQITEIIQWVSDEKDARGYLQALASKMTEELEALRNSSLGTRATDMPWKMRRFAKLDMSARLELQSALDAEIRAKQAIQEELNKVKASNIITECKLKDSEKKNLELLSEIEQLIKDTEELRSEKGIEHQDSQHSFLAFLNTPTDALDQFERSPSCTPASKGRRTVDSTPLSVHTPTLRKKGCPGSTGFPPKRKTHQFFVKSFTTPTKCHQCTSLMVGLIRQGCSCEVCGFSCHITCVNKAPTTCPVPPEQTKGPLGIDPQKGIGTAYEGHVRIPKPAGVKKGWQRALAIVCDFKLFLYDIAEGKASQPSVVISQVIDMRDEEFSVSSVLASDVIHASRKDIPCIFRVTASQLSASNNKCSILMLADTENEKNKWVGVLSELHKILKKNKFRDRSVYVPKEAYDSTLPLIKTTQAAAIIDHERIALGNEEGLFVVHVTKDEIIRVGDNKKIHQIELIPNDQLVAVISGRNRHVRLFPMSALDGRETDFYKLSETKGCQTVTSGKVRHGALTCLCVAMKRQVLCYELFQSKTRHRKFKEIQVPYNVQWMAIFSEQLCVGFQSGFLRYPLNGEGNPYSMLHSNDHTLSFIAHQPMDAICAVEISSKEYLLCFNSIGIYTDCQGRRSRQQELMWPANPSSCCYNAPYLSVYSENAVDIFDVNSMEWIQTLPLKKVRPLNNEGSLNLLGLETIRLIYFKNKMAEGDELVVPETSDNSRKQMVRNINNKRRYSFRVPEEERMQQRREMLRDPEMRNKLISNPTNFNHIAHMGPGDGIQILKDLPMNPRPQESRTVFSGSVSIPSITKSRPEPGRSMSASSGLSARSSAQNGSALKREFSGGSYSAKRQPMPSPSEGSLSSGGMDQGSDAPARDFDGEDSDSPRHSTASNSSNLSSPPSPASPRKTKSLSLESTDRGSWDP
Assay [10] shares this target. The following applies: at 1 µM.
Assay [11] deals with Serine/threonine-protein kinase MRCK beta (Homo sapiens) (UniProt Q9Y5S2). The following applies: at 0.1 µM.
The target is the same in assay [12]. Particulars: at 1 µM.
Assay [13] concerns the target Ribosomal protein S6 kinase alpha-5 (Homo sapiens) (UniProt O75582). The following applies: at 0.1 µM.
For assay [14] the target is unchanged. The following applies: at 1 µM.
The target in assay [15] is Ribosomal protein S6 kinase alpha-4 (Homo sapiens) (UniProt O75676). Particulars: at 0.1 µM.
Sequence of Ribosomal protein S6 kinase alpha-4 (Homo sapiens) (O75676 whole entry, looked up): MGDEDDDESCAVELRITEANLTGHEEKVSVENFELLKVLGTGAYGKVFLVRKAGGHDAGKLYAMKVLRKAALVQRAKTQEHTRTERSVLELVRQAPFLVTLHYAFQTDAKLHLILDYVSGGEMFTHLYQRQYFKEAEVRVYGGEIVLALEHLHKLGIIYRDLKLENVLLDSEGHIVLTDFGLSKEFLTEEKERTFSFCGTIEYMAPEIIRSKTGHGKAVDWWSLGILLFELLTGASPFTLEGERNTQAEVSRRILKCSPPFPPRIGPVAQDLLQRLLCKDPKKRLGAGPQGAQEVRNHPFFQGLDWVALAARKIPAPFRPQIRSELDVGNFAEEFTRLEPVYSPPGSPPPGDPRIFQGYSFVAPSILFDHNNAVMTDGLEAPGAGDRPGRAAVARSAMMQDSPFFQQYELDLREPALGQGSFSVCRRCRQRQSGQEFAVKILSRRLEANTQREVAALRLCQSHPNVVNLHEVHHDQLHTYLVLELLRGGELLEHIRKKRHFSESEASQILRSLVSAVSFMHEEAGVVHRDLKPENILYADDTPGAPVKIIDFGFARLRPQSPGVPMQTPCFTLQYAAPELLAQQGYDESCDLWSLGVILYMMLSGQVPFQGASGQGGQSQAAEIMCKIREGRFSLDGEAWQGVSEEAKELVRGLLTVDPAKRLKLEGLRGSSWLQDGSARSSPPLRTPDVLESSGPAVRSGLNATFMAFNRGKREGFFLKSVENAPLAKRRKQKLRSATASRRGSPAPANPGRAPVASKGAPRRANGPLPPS
The target is the same in assay [16]. The following applies: at 1 µM.
The target in assay [17] is Ribosomal protein S6 kinase beta-1 (Homo sapiens) (UniProt P23443). The following applies: at 0.1 µM.
Sequence of Ribosomal protein S6 kinase beta-1 (Homo sapiens) (P23443 whole entry, looked up): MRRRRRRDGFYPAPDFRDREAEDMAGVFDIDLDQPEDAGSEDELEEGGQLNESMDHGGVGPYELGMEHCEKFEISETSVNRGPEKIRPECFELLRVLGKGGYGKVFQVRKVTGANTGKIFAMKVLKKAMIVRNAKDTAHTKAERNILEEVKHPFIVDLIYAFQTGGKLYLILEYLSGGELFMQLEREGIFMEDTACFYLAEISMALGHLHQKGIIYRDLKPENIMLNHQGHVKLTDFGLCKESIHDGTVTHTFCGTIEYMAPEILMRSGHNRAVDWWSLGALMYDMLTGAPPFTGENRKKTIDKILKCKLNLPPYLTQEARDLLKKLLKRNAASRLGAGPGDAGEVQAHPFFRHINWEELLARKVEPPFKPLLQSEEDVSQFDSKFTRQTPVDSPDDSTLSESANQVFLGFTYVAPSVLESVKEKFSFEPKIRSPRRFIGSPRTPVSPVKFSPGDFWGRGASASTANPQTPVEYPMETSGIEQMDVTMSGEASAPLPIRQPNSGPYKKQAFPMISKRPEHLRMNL
The target is the same in assay [18]. The following applies: at 1 µM.
In assay [19] the target is RAC-beta serine/threonine-protein kinase (Homo sapiens) (UniProt P31751). Particulars: at 0.1 µM.
Sequence of RAC-beta serine/threonine-protein kinase (Homo sapiens) (P31751 whole entry): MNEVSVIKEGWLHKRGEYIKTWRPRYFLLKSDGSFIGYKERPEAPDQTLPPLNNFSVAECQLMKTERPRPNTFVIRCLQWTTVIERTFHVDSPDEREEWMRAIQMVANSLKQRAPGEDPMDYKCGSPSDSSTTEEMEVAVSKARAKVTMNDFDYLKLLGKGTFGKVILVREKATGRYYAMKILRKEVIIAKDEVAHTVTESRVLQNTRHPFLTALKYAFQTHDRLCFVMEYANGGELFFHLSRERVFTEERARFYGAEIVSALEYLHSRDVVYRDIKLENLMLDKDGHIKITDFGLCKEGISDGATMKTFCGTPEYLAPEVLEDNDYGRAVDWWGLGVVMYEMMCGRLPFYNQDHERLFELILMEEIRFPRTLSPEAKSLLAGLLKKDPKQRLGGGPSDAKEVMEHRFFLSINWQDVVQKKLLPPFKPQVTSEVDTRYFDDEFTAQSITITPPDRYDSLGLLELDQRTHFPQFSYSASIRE
For assay [20] the target is unchanged. The following applies: at 1 µM.

Sequence of Ribosomal protein S6 kinase alpha-5 (Homo sapiens) (O75582 whole entry, looked up): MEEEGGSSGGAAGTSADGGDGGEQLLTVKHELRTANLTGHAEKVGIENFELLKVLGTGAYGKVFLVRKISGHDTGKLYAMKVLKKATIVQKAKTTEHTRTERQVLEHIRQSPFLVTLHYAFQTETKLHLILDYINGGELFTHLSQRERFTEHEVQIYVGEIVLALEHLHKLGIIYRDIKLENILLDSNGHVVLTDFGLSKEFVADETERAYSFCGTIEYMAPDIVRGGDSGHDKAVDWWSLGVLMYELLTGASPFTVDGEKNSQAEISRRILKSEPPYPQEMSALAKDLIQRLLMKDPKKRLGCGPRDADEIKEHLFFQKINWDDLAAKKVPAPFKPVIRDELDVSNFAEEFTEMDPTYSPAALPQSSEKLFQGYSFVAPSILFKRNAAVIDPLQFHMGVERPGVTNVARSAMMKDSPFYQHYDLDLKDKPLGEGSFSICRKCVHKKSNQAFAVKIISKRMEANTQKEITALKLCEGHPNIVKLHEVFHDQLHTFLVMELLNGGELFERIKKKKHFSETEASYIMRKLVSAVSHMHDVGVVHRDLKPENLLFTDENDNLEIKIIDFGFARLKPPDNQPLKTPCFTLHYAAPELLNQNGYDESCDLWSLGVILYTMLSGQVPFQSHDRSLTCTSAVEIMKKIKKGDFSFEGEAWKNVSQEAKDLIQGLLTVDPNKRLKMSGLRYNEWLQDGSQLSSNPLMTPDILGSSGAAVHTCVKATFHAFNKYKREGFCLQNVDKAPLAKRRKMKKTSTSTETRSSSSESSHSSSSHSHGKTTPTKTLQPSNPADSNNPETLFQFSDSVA
Sequence of RAC-alpha serine/threonine-protein kinase (Homo sapiens) (P31749 whole entry): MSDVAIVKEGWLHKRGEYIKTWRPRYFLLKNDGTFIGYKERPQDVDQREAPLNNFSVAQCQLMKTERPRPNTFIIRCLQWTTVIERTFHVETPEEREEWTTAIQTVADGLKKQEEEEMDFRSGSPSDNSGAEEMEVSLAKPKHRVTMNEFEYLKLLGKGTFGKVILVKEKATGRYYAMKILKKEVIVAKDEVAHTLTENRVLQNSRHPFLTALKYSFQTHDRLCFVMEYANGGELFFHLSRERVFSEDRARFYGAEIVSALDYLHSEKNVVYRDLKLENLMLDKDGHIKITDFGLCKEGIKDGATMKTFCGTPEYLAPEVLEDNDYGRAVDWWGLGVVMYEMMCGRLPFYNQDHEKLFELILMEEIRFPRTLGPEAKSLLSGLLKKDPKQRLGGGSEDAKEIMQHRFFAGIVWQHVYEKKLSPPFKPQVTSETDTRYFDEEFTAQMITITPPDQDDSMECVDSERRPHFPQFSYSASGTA

`CCn1c(-c2nonc2N)nc2c(C#CC(C)(C)O)nc(O[C@@H](CN)c3ccccc3)cc21`: the inhibition in assay [1] is 93.7%; in assay [2], 96.4%; in assay [3], 93.3%; in assay [4] it was 95%; in [5] it was 1.13%; in assay [6], 1.51%. In addition, the inhibition in assay [7] worked out at 3%; in [8], 114%; in [9] it was 29%; in assay [10] it was 72.8%; in [11], 20.8%; in assay [12], 66.2%. The inhibition in assay [13] was determined as 8.67%; in [14] it was 51.3%; in [15] it was 15%; in [16], 61.3%; in assay [17], 13.1%; in assay [18] it was 58.4%.

In the case of `Fc1ccc(-c2ncn(C3CCNCC3)c2-c2ccnc(Oc3ccccc3)n2)cc1`, the inhibition in assay [1] is -3.52%; in [2], -2.95%; in assay [19], -2.98%; in [3], -3.09%; in assay [4], 4.46%; in [5], -2.07%. Also, the inhibition was 1.13% in assay [6]; 8.55% in assay [7]; -1.71% in assay [8]; -3.2% in assay [9]; -1.87% in [10]; -0.1% in [11]. In addition, the inhibition in assay [12] is -0.81%; in assay [13], -1.31%; in [14], -2.46%; in assay [15], 1.09%; in assay [16] it was 0.21%; in assay [17], 1.34%. In [18], the inhibition was determined as 7.24%.

`Nc1nonc1-c1nc2cnccc2n1C1CCCCC1`: the inhibition in assay [1] was 3.37%; in assay [2] it was 37.4%; in assay [19], 1.24%; in [20], 22.4%; in assay [3] it was 3.35%; in assay [4], 32.3%. Also, the inhibition in assay [5] was -0.4%; in assay [6] it was 2.07%; in assay [7] it was -7.5%; in [8], 2.63%; in assay [9] it was 18.6%; in assay [10], 65.9%. The inhibition stood at 29.6% in assay [11]; 72% in [12]; 76.5% in [13]; 85.2% in assay [14]; 59.6% in assay [15]; 83% in assay [16]. Further, the inhibition in assay [17] is 72.6%; in assay [18] it was 91.2%.

On to `NS(=O)(=O)c1ccc(-c2ccc3c(NC(=O)C4CC4)n[nH]c3c2)cc1`, for which the inhibition in [1] is 0.97%; in assay [2], 1%; in assay [19], 1.38%; in [20], 0.67%; in assay [3], 0.25%; in [4], -0.65%. Besides, the inhibition in assay [5] is 0.33%; in assay [6], -2.37%; in assay [7], -0.74%; in assay [9] it was -0.42%; in assay [10] it was -1.48%; in assay [11], 0.24%. Moreover, the inhibition in assay [12] was 1.84%; in [13], 3.18%; in assay [14], 7.98%; in assay [15], -0.31%; in assay [16] it was 4.18%; in assay [17], 0.95%. Moreover, in [18], the inhibition turned out to be 2.84%.

Take `NS(=O)(=O)c1ccc(N/C=C2\C(=O)Nc3ccc4ncsc4c32)cc1`: the inhibition in assay [1] was 0.54%; in [2], 0.61%; in assay [19], 2.08%; in [20], 2.38%; in [3], 0.65%; in [4], 3.15%. For the same molecule, the inhibition was 4.87% in assay [5]; 18.7% in assay [6]; 8.46% in assay [7]; 6.58% in assay [8]; -1.47% in [9]; 10.5% in assay [10]. Besides, the inhibition in [11] is 0.46%; in assay [12] it was 5.66%; in assay [13], 5.1%; in assay [14], 12.2%; in assay [15], 15.3%; in [16], 50.9%. Further, the inhibition in assay [17] is 1.92%; in [18] it was 13.5%.

For the molecule `COc1cccc(COc2cc(-n3cnc4ccccc43)sc2C(N)=O)c1`, the inhibition in [1] is 2.26%; in assay [2], 0.35%; in assay [20], 2.81%; in assay [3], -0.85%; in assay [4], -1.8%; in assay [5], 0.1%. In addition, the inhibition was 0.82% in [6]; 4.74% in assay [7]; -0.33% in [8]; -5.2% in assay [9]; -1.17% in assay [10]; -0.37% in assay [11]. In addition, the inhibition in assay [12] was 0.51%; in assay [13] it was 0.54%; in assay [14] it was -1.08%; in assay [15], 1.36%; in [16], -0.28%; in assay [17] it was 0.45%. The inhibition in assay [18] is -0.53%.

As for `Cc1cc(-c2ccco2)cc(C)c1/C=C/c1cncc(-c2nn[nH]n2)c1`, the inhibition in [1] is -0.08%; in assay [2] it was -0.39%; in assay [19] it was -0.63%; in assay [20], 0.09%; in assay [3], -0.47%; in assay [5] it was -3.85%. Moreover, the inhibition is 11.8% in [7]; 49.9% in assay [8]; -2.3% in assay [9]; -3.4% in assay [10]; 0.22% in assay [11]; -0.72% in assay [12]. The inhibition was -0.62% in [13]; -1.54% in assay [14]; 0.13% in assay [15]; 1.02% in [16]; 0.97% in assay [17]; -0.33% in [18].
